The record followed here is PubChem BioAssay AID2685 (National Center for Advancing Translational Sciences (NCATS), 2010).

The structures appear in SMILES notation. The whole screen tested about 320,000 compounds, of which about 2,100 (0.66%) were called active. Inconclusive results (about 53%) are left out. The call rests on the fitted dose curve; in most records, active means well fitted inhibition curve with a large enough effect in the signal ratio, with a control signal flat (not every such curve was filed as active); inconclusive means small, poorly fitted or top-dose-only effect, or effect the other way, or a change in a side signal; inactive means flat fitted curve, though single readings scatter; the % refers to the signal ratio. Only a selection was taken, and actives are over-represented in it overall.
Potency means the concentration at half of the fitted maximal effect.

The nature of this test: qHTS Assay for Lipid Storage Modulators in Drosophila S3 Cells.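 On cell number change: cells counted by Cell Tracker Red CMTPX staining in the red channel.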 On lipid storage change, negative = inhibition: on the % scale 0 is the no-effect control and ±100 the full control effect. The settings on record: BODIPY lipid droplet fluorescence, 18-24 h, cells fed with added oleic acid; cell number change: measured here: cell count max response; series mostly up to 46.1 µM; lipid storage change, negative = inhibition: at the top concentration. An outline of the steps: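 Laser-scanning cytometry quantifies lipid droplet accumulation (500–530 nm total intensity; droplet/cell object ratio) in oleic acid-fed (400 uM added) Drosophila S3 cells treated with a concentration series. 20 uM Triacsin C defined 100% inhibition.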
In general terms: In qHTS, concentration-response curves come from the screen itself.
Consider `O=C(c1ccc(CS(=O)c2ccccc2Cl)o1)N1CCCCCC1` (stereo unspecified), for which the outcome was inactive and the cell number change is -21.2%.

As to `CCc1ccc(NC(=O)CSc2nc(=O)n(CCCN3CCOCC3)c3c2CCCC3)cc1`, the Potency is 14.6 µM (active) and the cell number change is -8.01%.

As to `COC(=O)c1ccccc1Oc1ccc(NC(=O)CCCl)cc1`, the “lipid storage change, negative = inhibition” value was 7.03% (inactive) and the cell number change was found to be -3.28%.

On to `CC(C)Sc1nnc(NC(=O)c2ccc3c(c2)OCO3)s1`, for which the “lipid storage change, negative = inhibition” value was -3.82% (inactive).

Take `O=S(=O)(Nn1cnnc1)c1ccc2ccccc2c1`: the “lipid storage change, negative = inhibition” value is -1.16% (inactive) and the cell number change is -5.21%.

With `Clc1ccc(CN2CCCCCC2)cc1`, the “lipid storage change, negative = inhibition” value is 12.2% (inactive) and the cell number change came out at 7.51%.

On to `Cc1cccc(C)c1OCc1nnc(SCC(=O)Nc2ccccc2F)o1`, for which the “lipid storage change, negative = inhibition” value was 29.6% (inactive) and the cell number change was -7.4%.

As to `CCn1cc(/C=N/O)c(C)n1`, the “lipid storage change, negative = inhibition” value is 7.49% (inactive) and the cell number change came out at 7.41%.

For the compound `COc1cccc(NC(=O)CN(C)C(=O)c2ccc(S(=O)(=O)Nc3ccccc3C)cc2)c1`, the “lipid storage change, negative = inhibition” value was 0.588% (inactive) and the cell number change is -4.07%.

Take `COc1ccc(NC(=O)CSCc2cc(=O)n3c(C)csc3n2)cc1`: the outcome was inactive and the cell number change was determined as 4.18%.

Consider `CCCCN1C(=O)NC(NC(=O)C2CC2)(C(F)(F)F)C1=O` (stereo unspecified), for which the “lipid storage change, negative = inhibition” value is 0.363% (inactive) and the cell number change is 15%.

Take `COc1ccc(/C=C(\NC(=O)c2ccc(OC)cc2)C(=O)Nc2ccc(C(=O)O)cc2)cc1`: the compound was called inactive and the cell number change was determined as 11.1%.

Turning to `CC(C)CCNC(=O)c1cccc(Cl)c1`, the “lipid storage change, negative = inhibition” value was 18.3% (inactive) and the cell number change was 19.2%.

As to `Cc1cc2nc(SCC(=O)N(C)C)c3c(c2cc1C)CCCC3`, the “lipid storage change, negative = inhibition” value was -6.18% (inactive) and the cell number change was found to be -15.1%.

For `COCCN(C(=O)COC(=O)/C(=C/c1ccccc1)NC(C)=O)c1c(N)n(Cc2ccccc2)c(=O)[nH]c1=O`, the compound was called inactive and the cell number change amounted to -11.6%.

In the case of `Cc1cc(Nc2ccccc2)nc(NCc2ccccc2)n1`, the Potency is 8.2 µM (active) and the cell number change is -27.7%.

Consider `Cc1cccc(NC(=O)C2C(c3ccccc3)C2(Cl)Cl)c1C` (stereo unspecified), for which the “lipid storage change, negative = inhibition” value is -1.24% (inactive) and the cell number change amounted to 10.7%.

In the case of `O=C(CSc1ncnc2c1nnn2Cc1ccc(F)cc1)NC1CCCCC1`, the Potency is 20.6 µM (active) and the cell number change was determined as -16.3%.

`Cc1ccc(C(=O)NNC(=O)CSc2nnc3c(n2)[nH]c2ccc(F)cc23)cc1`: the compound was classed as inactive and the cell number change turned out to be 6.2%.

Consider `CCOC(=O)[C@H]1[C@H]2COc3cc(OC)ccc3[C@@H]2N2C(=O)c3cc(F)c(F)cc3NC(=O)[C@@]12C`, for which the Potency is 6.51 µM (active) and the cell number change was -3.7%.

As to `CC(=O)C(=Cc1ccc(O)cc1)C(C)=O`, the compound was classed as inactive and the cell number change was determined as -7.54%.

Turning to `CC(C)C(c1nnnn1C1CCCC1)N(C)C1CCCCC1` (stereo unspecified), the Potency was 5.17 µM (active) and the cell number change is -2.08%.

In the case of `COc1cc(NC(=S)N(C)CCC#N)c(OC)cc1Cl`, the “lipid storage change, negative = inhibition” value is 6.78% (inactive) and the cell number change stood at -2.16%.

For `COc1cc(NC2c3ccccc3C(=O)N2c2ccc(C)cn2)cc(OC)c1OC` (stereo unspecified), the “lipid storage change, negative = inhibition” value is 1.47% (inactive) and the cell number change is 9.33%.

Regarding `O=C(NC(Cc1ccccc1)C(=O)O)c1ccco1` (stereo unspecified), the “lipid storage change, negative = inhibition” value is 16% (inactive) and the cell number change is 6.62%.

As to `COc1cc(CNc2ncn[nH]2)ccc1OCC(=O)NC(C)(C)C`, the “lipid storage change, negative = inhibition” value was 15.6% (inactive) and the cell number change was -0.636%.

Regarding `COCCCNC(=O)c1c(N)n(/N=C/c2ccccn2)c2nc3ccccc3nc12`, the Potency is 7.31 µM (active).

Turning to `COc1ccc(CC(=O)NNC(=O)CSc2nnc(C)n2-c2ccccc2)cc1`, the compound was called inactive and the cell number change amounted to -9.57%.

`COc1ccc(NC(=O)C2CCN(S(=O)(=O)c3ccc4c(c3)NC(=O)C(C)S4)CC2)cc1` (stereo unspecified): the outcome was inactive and the cell number change was 2.12%.

As for `Cc1cc(C)c(S(=O)(=O)N(C)c2ccccc2)c(C)c1`, the “lipid storage change, negative = inhibition” value is 7.23% (inactive) and the cell number change was -0.745%.

Take `Cc1ccc(C=Nc2ccccc2C(N)=O)o1`: the “lipid storage change, negative = inhibition” value is 8.66% (inactive) and the cell number change amounted to -8.21%.

Regarding `CCCCn1c(=O)[nH]c(=O)c2c1nc(-c1ccc(OCC)cc1)n2CC`, the “lipid storage change, negative = inhibition” value was 13.4% (inactive) and the cell number change was found to be -8.47%.

As for `COc1ccc(C(=O)N2CCCC2)cc1S(=O)(=O)N1CCOCC1`, the Potency is 7.31 µM (active) and the cell number change is 9.79%.

As for `Cc1ccc(S(=O)(=O)N2CCCCC2)cc1C(=O)N1CCN(c2ccccn2)CC1`, the “lipid storage change, negative = inhibition” value was 7.29% (inactive).

As for `O=C(O)c1ccc(/C=N/Nc2ncc(C(F)(F)F)cc2Cl)cc1`, the “lipid storage change, negative = inhibition” value was -8.43% (inactive) and the cell number change was determined as 0.452%.

Take `Nc1ccc(-n2nnnc2CN2CCOCC2)cc1`: the “lipid storage change, negative = inhibition” value was 10.8% (inactive) and the cell number change stood at 0.0095%.

In the case of `CCC(=O)N1CCc2cc(OC)c(OC)cc2C1COc1ccccc1OC` (stereo unspecified), the “lipid storage change, negative = inhibition” value is -23.2% (inactive) and the cell number change was -0.404%.

As to `CCN(CC)c1ccc(/C=C(/C#N)C(=O)NCc2ccccc2)o1`, the Potency was 2.06 µM (active) and the cell number change is -20.4%.

For `CCOc1ccc(NC(=O)Nc2cc(OCC(F)(F)F)cc(OCC(F)(F)F)c2)cc1`, the Potency was 5.8 µM (active) and the cell number change was -25.7%.

As to `S=c1[nH]nc(-c2cccs2)n1/N=C/c1cn(-c2ccccc2)nc1-c1ccccc1`, the “lipid storage change, negative = inhibition” value was -0.402% (inactive) and the cell number change turned out to be -2.97%.

As for `COc1ccc(OC)c(/C=C/C(=O)N2C(=O)c3cccc(N)c3C2=O)c1`, the Potency is 16.4 µM (active) and the cell number change was 10.9%.

Take `Cc1cccc(N2CCN(C(=O)C(Cc3ccccc3)NC(N)=O)CC2)c1C` (stereo unspecified): the “lipid storage change, negative = inhibition” value was 5.13% (inactive) and the cell number change came to -3.7%.

On to `CN(C)N=C1c2cc(S(=O)(=O)N(C)C)ccc2-c2ccc(S(=O)(=O)N(C)C)cc21`, for which the compound was classed as inactive and the cell number change is -8.49%.

`CCC(=O)Nc1ccc(NC(=O)CSc2nnc(-c3ccco3)n2C)cc1`: the “lipid storage change, negative = inhibition” value is -25.5% (inactive) and the cell number change stood at 8.55%.

On to `Cc1nc(N/N=C/c2ccccn2)sc1C`, for which the “lipid storage change, negative = inhibition” value is -3.98% (inactive) and the cell number change stood at -10.6%.

As for `CCOc1ccccc1N(CC(=O)NCc1ccco1)C(=O)CCC(=O)Nc1nccs1`, the Potency was 2.59 µM (active) and the cell number change is -1.71%.

On to `Cc1cc(C)n2nc(C(=O)Nc3ccc(S(=O)(=O)N(C)C)cc3)nc2n1`, for which the “lipid storage change, negative = inhibition” value is -29.8% (inactive) and the cell number change is -26.7%.

`Cc1cccc(OCCC(=O)OCC(=O)N2CCc3ccccc32)c1`: the “lipid storage change, negative = inhibition” value was 0.68% (inactive) and the cell number change was 16.2%.

As to `O=C(O)CCC(=O)Nc1ccc(/C=C/C(=O)C2CC2)cc1`, the “lipid storage change, negative = inhibition” value is 4.47% (inactive) and the cell number change was 0.554%.

On to `CC(=O)NNc1[nH]c2c(c(=O)c1[N+](=O)[O-])c(=O)n(C)c(=O)n2C`, for which the “lipid storage change, negative = inhibition” value was -5.91% (inactive) and the cell number change was -5.05%.

With `CCOC(=O)c1cc(C)n(-c2ccccc2)c1C`, the “lipid storage change, negative = inhibition” value was 3.49% (inactive).

In the case of `C=CCN(C(=O)Cn1c(C(=O)OC)cc2oc(C)cc21)c1ccccc1`, the “lipid storage change, negative = inhibition” value is -6.54% (inactive) and the cell number change is -13%.

For `O=C(Nc1ccc(C(=O)Oc2ccccc2)c(O)c1)c1ccccc1`, the “lipid storage change, negative = inhibition” value was -0.0459% (inactive) and the cell number change came to -6.44%.

As for `Cc1cccc(N2CCN(S(=O)(=O)c3ccc4c(c3)CCCN4C(=O)C3CCC3)CC2C)c1` (stereo unspecified), the “lipid storage change, negative = inhibition” value was 6.82% (inactive) and the cell number change was found to be -10.2%.

Turning to `CC1=CC(C)C2C(=O)N(CCC[N+](C)(C)C)C(=O)C2C1` (stereo unspecified), the “lipid storage change, negative = inhibition” value is -2.26% (inactive) and the cell number change is 2.72%.
